Measured values taken from PubChem BioAssay (NCATS).
Inconclusive results are not listed. Entries that show only a call come without a potency. Active and inactive are the calls of the source. Calls come from the whole dose curve; as a rule, active = well fitted curve in the direction sought with a large enough effect; inconclusive = small, poorly fitted or top-dose-only effect, or another doubt; inactive = no such curve, though single readings can be large; an effect the other way counts as inactive or inconclusive.

Legend:
[1] = biological target: Aldehyde dehydrogenase, mitochondrial (Homo sapiens) (UniProt P05091); assay: qHTS for Inhibitors of the Aldehyde Dehydrogenase Family (ALDH2) Primary screen (AID 2061308); note: nearly all actives have a fitted effect of over 55% in size
[2] = biological target: Retinaldehyde dehydrogenase 3 (Homo sapiens) (UniProt P47895); assay: qHTS for Inhibitors of the Aldehyde Dehydrogenase Family (ALDH1A3) Primary screen (AID 2061315)

| Compound | Potency [1] | Potency [2] |
| --- | --- | --- |
| Cc1ccc(NS(=O)(=O)c2cc3c(cc2Cl)NC(=O)CO3)cc1C | inactive | inactive |
| COc1ccc(-c2nnc3n2N=C(c2ccc(OC)cc2OC)CS3)cc1 | inactive | inactive |
| C=C(C)C(=O)O[C@H]1[C@H]2C(=C)C(=O)O[C@@H]2C[C@@H](C)[C@@H]2O[C@@H]2C(=O)[C@](C)(O)[C@@H]1OC(=O)C(=C)C | inactive | inactive |
| COc1ccc(OC)c(C2=Nn3c(nnc3-c3ccccc3O)SC2)c1 | inactive | inactive |
| N=c1c2c(ccn1Cc1ccccc1)Oc1ccc3ccccc3c1C2c1ccccc1 (configuration not stated) | inactive | inactive |
| Cc1cc(C)nc(NC(=S)N2CCN(c3cc(C#N)cc(C#N)c3)CC2)c1 | inactive | inactive |
| O=C1CCc2cc(S(=O)(=O)Nc3ccc4c(c3)CCC4)ccc2N1 | inactive | inactive |
| N=c1c2c(ccn1CCCCc1ccccc1)Oc1ccc3ccccc3c1C2c1ccccc1 (configuration not stated) | inactive | inactive |
| O=C(CSc1nc2ccccc2[nH]1)N1CCOCC1 | inactive | inactive |
| O=C(O)c1sc2c(c1-c1nc3ccccc3s1)CCNC2 | inactive | inactive |
| COc1ccc(C2Nc3ccccc3C(=O)N2Cc2cccs2)cc1COc1c(C)cccc1C (configuration not stated) | inactive | inactive |
| CC(C)CN1CCN(C(=O)COC(=O)c2ccc(S(C)(=O)=O)c([N+](=O)[O-])c2)CC1 | inactive | inactive |
| O=C(c1ccc2c(c1)ncn2-c1cccc(C(F)(F)F)c1)N1CCCCC1 | inactive | inactive |
| CCOC(=O)c1nc(NCc2ccccc2)sc1C | inactive | inactive |
| O=[S+]([O-])(c1ccc2c(c1)OCCO2)N1CCN([S+](=O)([O-])c2c(F)cc(Br)cc2F)CC1 | inactive | inactive |
| N#Cc1nc(Nc2cc(F)cc(F)c2)c2ncn(CCN3CCCC3)c2n1 | inactive | inactive |
| O=S(=O)(c1ccc2c(c1)OCCO2)N1CCN(S(=O)(=O)c2cccs2)CC1 | inactive | inactive |
| O=C1CCCC2=C1C(c1[nH]ncc1Cl)N=C(Nc1ccccn1)N2 (configuration not stated) | inactive | inactive |
| CC(C)(N)C(=O)Nc1ccc(Cl)cc1C(=O)c1ccc[nH]1 | inactive | inactive |
| CN1CCN(c2ccc(Nc3nc(-c4ccncc4)nc4ccccc34)cc2F)CC1 | inactive | inactive |
| N[C@@H](Cc1ccc(O[S+](=O)([O-])c2cccc3cnccc23)cc1)C(=O)N1CCN(c2ccccc2)CC1 | inactive | inactive |
